Compounds with a hit are over-represented: about 28% of the library has one in this group of screens.
CD11b adhes enh = increases human CD11b/CD18 adhesion to fibrinogen | AID 1499 | K562 CD11b/CD18 adhesion to fibrinogen, ATPlite luminescence | hit rate 0.07% among 93,000 | P05107+P11215 | activation, % at 10 µM;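 active means 10 µM primary screen giving 50% or more activity, confirmed by 40% or more on retest at that dose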
CYP2C9 inh = inhibitors of human CYP2C9. CYP2C9 Supersomes, luciferin-H conversion, luminescence. inhibition, % at 5 µM. hit rate 20% among 96,000. AID 777;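 active means blocking of liver enzyme CYP2C9 beyond about 50% at 5 µM, limit read from the data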
Target sequence (P11712 whole entry, looked up): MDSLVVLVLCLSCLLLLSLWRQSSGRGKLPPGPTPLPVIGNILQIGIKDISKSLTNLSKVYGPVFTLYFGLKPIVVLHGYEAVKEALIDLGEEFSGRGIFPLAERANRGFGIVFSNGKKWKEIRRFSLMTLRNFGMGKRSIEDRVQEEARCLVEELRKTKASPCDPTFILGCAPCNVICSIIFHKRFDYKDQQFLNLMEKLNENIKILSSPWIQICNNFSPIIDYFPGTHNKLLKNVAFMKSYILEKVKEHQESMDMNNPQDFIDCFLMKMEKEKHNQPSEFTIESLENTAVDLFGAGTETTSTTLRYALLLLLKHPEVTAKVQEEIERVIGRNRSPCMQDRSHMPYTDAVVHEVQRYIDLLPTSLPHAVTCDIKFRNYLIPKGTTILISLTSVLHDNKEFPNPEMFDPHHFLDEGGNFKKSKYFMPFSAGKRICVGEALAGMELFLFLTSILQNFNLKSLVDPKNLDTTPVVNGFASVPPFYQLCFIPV
CYP2C9 act = CYP2C9 (human) activation. recombinant CYP2C9, luciferin-H conversion, luminescence; hits give high values; factor 1 = untreated enzyme, 0 = blocked. activation factor at 5 µM. hit rate 1.4% among 96,000. AID 1024;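 active means activation factor of 2 or more for CYP2C9 at a 5 µM dose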;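 further: 0 = sulfaphenazole-blocked wells and 1 = vehicle-only wells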
Mac1 fbg inh = inhibitors of human CD11b/CD18 binding to fibrinogen | P05107+P11215 | K562 CD11b/CD18 adhesion to fibrinogen, ATPlite luminescence; Mn2+ added to activate the integrin | inhibition, % at 10 µM | hit rate 0.54% among 93,000 | AID 1497;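 active means primary inhibition of 50% or more at 10 µM, then 40% or more on retest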
CYP2C19 act = increases human CYP2C19 enzyme activity; P33261; activation factor at 5 µM; 96,000 tested, under 10 active; AID 1025; recombinant CYP2C19, luciferin-H EGE luminescence; hits give high values; 0 = fully inhibited enzyme, 1 = untreated enzyme;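 active means activation factor of at least 2 at 5 µM in the primary screen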;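 further: 0 = wells with 2.5 mM tranylcypromine and 1 = vehicle-only wells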
CYP2C19 inhib = inhibitors of human CYP2C19; CYP2C19 Supersomes, luciferin-H EGE luminescence, 30 min; hit rate 21% among 96,000; inhibition, % at 5 µM; P33261;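 active means CYP2C19 inhibition above a set limit at 5 µM in the primary screen, cut at about 50% in these data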;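 further: plate controls were negative control wells for no effect and 2.5 mM tranylcypromine positive control for full effect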
* = called active by the depositor; nt = no result given.

SMILES	CD11b adhes enh	CYP2C9 inh	CYP2C9 act	Mac1 fbg inh	CYP2C19 act	CYP2C19 inhib
CC(=O)Nc1ccc(S(=O)(=O)Nc2nnc(C(C)C)s2)cc1	-3	60*	0.4	4	1.3	-26
CCOc1cc(CNc2ccccc2)cc(Br)c1OCc1ccc(F)cc1	-3	51*	0.5	17	0.7	33
COc1ccc(CCNC(=O)CSc2nc(-c3ccco3)cc(C(F)(F)F)n2)cc1	2	69*	0.3	0	0.4	58*
O=C(c1cccc(Cl)c1)c1nn(-c2ccccc2)c(=O)cc1C(F)(F)F	nt	28	0.7	nt	0.6	42
O=C(N/N=C\c1ccc(Sc2ccccn2)o1)c1cccc(F)c1	nt	60*	0.4	nt	0.4	59*
COc1ccccc1NC(=O)C(C)NS(=O)(=O)c1ccc(F)cc1 (stereo unspecified)	-1	-205	3*	-6	0.5	53*
COc1ccc(N2C(C)=CS/C2=C(/C#N)c2nnc(N3CCOCC3)n2-c2ccccc2)cc1	2	16	0.8	0	0.8	17
O=C(COc1ccccc1)Nc1cc(C(F)(F)F)ccc1N1CCCC1	nt	18	0.8	nt	0.7	33
O=C(O)c1ccc(-c2ccccc2)[nH]1	-3	-56	1.6	-10	0.3	72*
N#CCN1CCN(CC(=O)Nc2cccc3ccccc23)CC1	nt	-5	1	nt	1	-1
CCOC(=O)N1CCC(n2c(SCC(=O)NCc3ccccc3)nc3ccccc3c2=O)CC1	4	53*	0.5	1	0.4	60*
CCOC(=O)N1CCC(=NNC(=O)COc2ccc(OC)cc2)CC1	2	nt	nt	24	nt	nt
COc1ccc(S(=O)(=O)NNC(=O)c2cc3cc4ccccc4nc3s2)cc1	1	-8	1.1	9	1.1	-13
Cc1cccc(NC(=O)c2cc(NC(=O)C3CC=CCC3C(=O)O)ccc2N2CCOCC2)c1 (stereo unspecified)	nt	-1	1	nt	1	3
Nc1c(Nc2ccccc2)c2ccccc2oc1=O	2	80*	0.2	-12	0.1	95*
Cc1[nH]c2ccccc2c1[C@H]1[C@@H](CC#N)C1(C)C	-6	28	0.7	3	0.5	48
O=C(Cc1ccc(F)cc1)NCCc1ccc(F)cc1	2	52*	0.5	-14	0.3	65*
Cn1nnnc1SCCNCc1cccnc1	-3	29	0.7	-2	0.8	18
CCOC(=O)C1CCN(S(=O)(=O)Cc2ccccc2)C1=O (stereo unspecified)	-2	6	0.9	2	0.2	77*
O=c1cc(N2CCC(Cc3ccccc3)CC2)[nH]c(=O)n1C1CCCCC1	nt	20	0.8	nt	0.8	16
COc1cc(OC)cc(-c2nnc(SCc3c(F)cccc3Cl)o2)c1	-2	63*	0.4	2	0.5	47
O=C(NC1CCCC1)c1noc2c1CCCCC2	-1	30	0.7	2	0.6	42
COc1ccccc1NC(=S)NC1CCCCCC1	3	nt	nt	8	nt	nt
COc1ccccc1N(C(=O)NCc1ccccc1)C1=NCC(C)S1 (stereo unspecified)	8	57*	0.4	9	0.5	47
CCOC(=O)N1CCC(NC(=O)c2ccc(CS(=O)(=O)c3ccccc3C)o2)CC1	15	77*	0.2	0	1.1	-9
SMILES	CD11b adhes enh	CYP2C9 inh	CYP2C9 act	Mac1 fbg inh	CYP2C19 act	CYP2C19 inhib
Cc1sc2nc(C(C)C)nc(SCC(=O)N3CCN(C(=O)c4ccco4)CC3)c2c1C	2	92*	0.1	3	0.2	80*
CCOC(=O)c1ncn2c1C(=O)OC2(C)C	1	9	0.9	-12	0.9	12
COc1ccc(C2NC(=O)NC(O)(C(F)(F)F)C2C(=O)c2ccc(C)cc2)cc1 (stereo unspecified)	-3	22	0.8	3	0.5	47
COc1ccc(/C=C/C(=O)N/C(=C\c2ccco2)C(=O)NCCc2nc3ccccc3[nH]2)cc1	5	nt	nt	-2	nt	nt
C=CCn1c(SCC(=O)Nc2cc(C)ccc2OC)nnc1-c1ccco1	-1	43	0.6	2	0	98*
Cc1ccc(C)c(OCCOCCN2CC(C)OC(C)C2)c1C (stereo unspecified)	2	0	1	-29	0.7	34
COc1ccc(CC(=O)Nc2nc(C)cs2)cc1OC	1	30	0.7	-2	0.4	60*
O=C(COc1ccccc1)Nc1ccccc1N1CCN(c2ccc(F)cc2)CC1	2	8	0.9	7	1	-4
COc1cccc(C(=O)Nc2ncc3c(n2)CC(C)(C)CC3=O)c1	-3	8	0.9	10	1	3
Cc1c(NC(=O)c2ccccc2NS(=O)(=O)c2ccc(F)cc2)c(=O)n(-c2ccccc2)n1C	-6	52*	0.5	-7	0.8	25
O=C(Nc1ccc(-c2cc3ccccc3oc2=O)c(Cl)c1)c1cccnc1	2	-120	2.2*	12	0.8	22
O=C(NNC(=O)c1ccccc1Br)c1ccc(SCC2CCCO2)c([N+](=O)[O-])c1 (stereo unspecified)	nt	62*	0.4	nt	0.9	8
O=C1C2C(c3ccccc3)C=CC(c3ccccc3)C2C(=O)N1CCO (stereo unspecified)	-4	74*	0.3	2	0	99*
CCn1c2ccccc2c2cc(NC(=O)CCCN3C(=O)CCC3=O)ccc21	0	-89	1.9	32	0.5	49
O=C(CCSc1ccccc1)NCCSCc1ccco1	3	nt	nt	21	nt	nt
O=C(CSc1nccn1-c1ccc(F)cc1)Nc1ccc2c(c1)OCO2	nt	32	0.7	nt	0.5	52*
O=C(O)CSc1nnc(CNc2ccc(Cl)cc2)n1Cc1ccccc1	0	-12	1.1	7	1.1	-6
COc1ccc(NC(=O)CSc2nncn2C)c([N+](=O)[O-])c1	0	7	0.9	-6	1	1
COc1c2ccoc2nc2c(OC)c(OCC(O)C(C)(C)O)ccc12 (stereo unspecified)	-2	-35	1.3	-6	1.1	-7
O=C(Nc1cc(C(F)(F)F)ccc1-n1cncn1)c1ccc(Cl)cc1	-2	22	0.8	-17	0.3	74*
CCOC(=O)n1c(=O)n(Cc2c(Cl)cccc2Cl)c2ccccc21	nt	48	0.5	nt	0.4	61*
CC1CCN(C(=O)COC(=O)c2cc(Cl)cc(Cl)c2N)CC1	0	-133	2.3*	4	0.5	46
C=CCNC(=S)N/N=C/c1ccc(-c2cc(Cl)ccc2Cl)o1	nt	-69	1.7	nt	0.9	9
CC12C=CC3(CN(Cc4ccccc4)C(=O)C3C1C(=O)NC1CC1)O2 (stereo unspecified)	-4	2	1	-3	0.9	11
CCCOC(=O)c1ccc(Oc2cn[nH]c2-c2ccc(OCC)cc2O)cc1	-3	100*	0	41	0.1	88*
